Results from PubChem BioAssay (EPA / NIEHS).
Records with an inconclusive call do not appear. Active and inactive are the calls of the source. Rule for the calls, unless noted: active = hit-call score of the fitted dose curve at least 0.9, where 1 is the maximum; inconclusive = response in the unintended direction; inactive = score below 0.9.

Legend:
[1] = read-out: xenobiotic metabolism (CYP1A1), CYP1A1 (gene 1543); experiment: CLD_CYP1A1_24hr: CellzDirect (CLD) Gene Expression Assay for xenobiotic metabolism (CYP1A1) at 24 hours (AID 2283673);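 note: CYP1A1 mRNA level by quantitative nuclease protection with chemiluminescence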
Summary of the method: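 Transcript levels were read at 24 h by qNPA chemiluminescence in human liver primary cells. Cells got daily fresh dosing at multiple concentrations (vehicle 0.2% DMSO). Induction fitted upward against DMSO; phase-contrast cytotoxicity annotated.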

[2] = CCTE_Padilla_ZF_144hpf_TERATOSCORE: (Legacy) CCTE's 144 Hour Post-fertilization zebrafish Assay Teratoscore, Padilla Lab (AID 2283679; active = hit-call score of the fitted dose curve at least 0.9, where 1 is the maximum; inactive = score below 0.9;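 for AC50: zebrafish embryos with chorions exposed by immersion from 6-8 hpf to 5 dpf with daily renewal; teratogenicity score from eye scoring of death hatching and malformations at 144 hpf; higher score means more developmental defects relative to DMSO baseline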)
Summary of the method: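 Larvae scored by eye at 144 hpf for death, hatching and malformations after a day in clean Hanks'. Before that, daily-renewed exposure at 80 uM (0.4% DMSO, 26C) from roughly 6-8 hpf through 5 dpf, 4 embryos per chemical.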

[3] = read-out: Cytochrome P450 2B6 (Homo sapiens) (UniProt P20813); experiment: CLD_CYP2B6_24hr: CellzDirect (CLD) Gene Expression Assay for xenobiotic metabolism (CYP2B6) at 24 hours (AID 2283686)
Summary of the method: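 qNPA chemiluminescent measurement of mRNA at 24 hours in human primary hepatocyte cultures from two donor preparations, with daily fresh dosing and 0.2% DMSO vehicle as baseline. Morphology-based cytotoxicity flagged yes/no.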

[4] = read-out: Cytochrome P450 2C9 (Homo sapiens) (UniProt P11712); experiment: CLD_CYP2C9_24hr: CellzDirect (CLD) Gene Expression Assay for xenobiotic metabolism (CYP2C9) at 24 hours (AID 2283688)
Summary of the method: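 Induction of CYP2C9 mRNA was quantified by quantitative nuclease protection assay (chemiluminescence), gain of signal versus 0.2% DMSO vehicle, 24 h after dosing. Human primary hepatocytes (two donors) received fresh chemical daily at multiple concentrations; morphology-based cytotoxicity flagged yes/no.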

[5] = read-out: Cytochrome P450 3A4 (Homo sapiens) (UniProt P08684); experiment: CLD_CYP3A4_24hr: CellzDirect (CLD) Gene Expression Assay for xenobiotic metabolism (CYP3A4) at 24 hours (AID 2283689)
Summary of the method: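 CYP3A4 mRNA induction read by quantitative nuclease protection (chemiluminescence) 24 hr after dosing. Cultured human hepatocytes (two donor preparations) treated daily, vehicle 0.2% DMSO; phase-contrast morphology annotates cytotoxicity.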

[6] = read-out: Glyceraldehyde-3-phosphate dehydrogenase (Homo sapiens) (UniProt P04406); experiment: CLD_GAPDH_24hr: CellzDirect (CLD) Gene Expression Assay for Baseline Control (Glyceraldehyde 3-phosphate dehydrogenase) at 24 hours (AID 2283692)
Summary of the method: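 GAPDH baseline-control readout: qNPA chemiluminescent mRNA signal in human primary hepatocytes harvested 24 h after daily dosing, normalised to 0.2% DMSO with positive fitting direction; cytotoxicity annotated by phase-contrast morphology.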

[7] = read-out: alkyl and aryl transferase (GSTA2), GSTA2 (gene 2939); experiment: CLD_GSTA2_24hr: CellzDirect (CLD) Gene Expression Assay for alkyl and aryl transferase (GSTA2) at 24 hours (AID 2283693)
Summary of the method: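 GSTA2 transcript levels were quantified by quantitative nuclease protection assay in primary human hepatocytes 24 h after daily dosing with fresh solutions at multiple concentrations; 0.2% DMSO vehicle as baseline, cytotoxicity flagged morphologically.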

[8] = read-out: ABC Transporter (ABCB1), ABCB1 (gene 5243); experiment: CLD_ABCB1_48hr: CellzDirect (CLD) Gene Expression Assay for ABC Transporter (ABCB1) at 48 hours (AID 2283695)
Summary of the method: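 ABCB1 mRNA was measured by quantitative nuclease protection assay (chemiluminescence) 48 h after dosing. Human hepatocyte cultures from two separate donors received fresh dosing solutions daily for two days, with 0.2% DMSO as vehicle. Positive-direction fit against DMSO.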

[9] = read-out: glucuronosyltransferase (UGT1A1), UGT1A1 (gene 54658); experiment: CLD_UGT1A1_24hr: CellzDirect (CLD) Gene Expression Assay for glucuronosyltransferase (UGT1A1) at 24 hours (AID 2283696)
Summary of the method: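 UGT1A1 transcript induction was measured by quantitative nuclease protection assay (chemiluminescence) in human hepatocyte cultures 24 h after daily fresh dosing, with 0.2% DMSO as vehicle and baseline.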

[10] = read-out: ABC Transporter (ABCB11), ABCB11 (gene 8647); experiment: CLD_ABCB11_48hr: CellzDirect (CLD) Gene Expression Assay for ABC Transporter (ABCB11) at 48 hours (AID 2283697)
Summary of the method: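 Induction of ABCB11 mRNA relative to 0.2% DMSO, measured at 48 h by qNPA chemiluminescence. Cultured human hepatocytes (two donors) received fresh dosing solutions at several concentrations on two consecutive days.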

[11] = read-out: Cytochrome P450 2B6 (Homo sapiens) (UniProt P20813); experiment: CLD_CYP2B6_48hr: CellzDirect (CLD) Gene Expression Assay for xenobiotic metabolism (CYP2B6) at 48 hours (AID 2283699);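 note: actives raise transcript level above DMSO so potency reflects induction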
Summary of the method: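 CYP2B6 transcript induction, read by quantitative nuclease protection (S1 digestion, chemiluminescent detection) 48 h after dosing, is fitted upward against 0.2% DMSO. Cultured human liver primary cells, two donor preparations, received fresh chemical daily over multiple concentrations.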

[12] = CLD_ACTIN_6hr: CellzDirect (CLD) Gene Expression Assay for Baseline Control (Actin) at 6 hours (AID 2283676);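 note: active means increased actin mRNA relative to DMSO vehicle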
Summary of the method: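 Baseline actin transcript level measured by qNPA (S1 nuclease protection, chemiluminescence) in human hepatocyte cultures 6 h after chemical exposure; 0.2% DMSO vehicle as reference, cytotoxicity noted from morphology.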

[13] = read-out: HMG-CoA synthase (HMGCS2), HMGCS2 (gene 3158); experiment: CLD_HMGCS2_24hr: CellzDirect (CLD) Gene Expression Assay for HMG-CoA synthase (HMGCS2) at 24 hours (AID 2283691)
Summary of the method: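 qNPA with S1 nuclease digestion and chemiluminescent detection gave HMGCS2 transcript levels, fitted upward against 0.2% DMSO vehicle. Cultured human hepatocytes (two donors) received fresh compound daily and were harvested at 24 h; phase-contrast morphology flagged cytotoxicity.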

[14] = read-out: Cytochrome P450 2C19 (Homo sapiens) (UniProt P33261); experiment: CLD_CYP2C19_48hr: CellzDirect (CLD) Gene Expression Assay for xenobiotic metabolism (CYP2C19) at 48 hours (AID 2283700);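 note: fitted upward so actives raise CYP2C19 mRNA above the 0.2% DMSO vehicle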
Summary of the method: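 CYP2C19 mRNA induction read by chemiluminescent quantitative nuclease protection assay after 48 h, with fresh compound added daily for two days to cultured human liver hepatocytes. Activity fitted upward against 0.2% DMSO vehicle.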

[15] = read-out: Cytochrome P450 2C19 (Homo sapiens) (UniProt P33261); experiment: CLD_CYP2C19_24hr: CellzDirect (CLD) Gene Expression Assay for xenobiotic metabolism (CYP2C19) at 24 hours (AID 2283687);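 note: activity means mRNA induction above DMSO vehicle baseline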
Summary of the method: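 CYP2C19 mRNA was quantified by qNPA chemiluminescence after 24 h of daily dosing of cultured human primary hepatocytes from two donors; vehicle was 0.2% DMSO, and increases over DMSO baseline were fitted.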

[16] = read-out: organic anion transporter (SLCO1B1), SLCO1B1 (gene 10599); experiment: CLD_SLCO1B1_24hr: CellzDirect (CLD) Gene Expression Assay for organic anion transporter (SLCO1B1) at 24 hours (AID 2283690)
Summary of the method: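 SLCO1B1 mRNA induction read at 24 h by quantitative nuclease protection assay (chemiluminescence), analyzed against DMSO baseline. Human hepatocyte cultures from separate donors received fresh dosing solutions daily; vehicle 0.2% DMSO; cytotoxicity flagged by phase-contrast morphology.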

[17] = read-out: ABC Transporter (ABCB1), ABCB1 (gene 5243); experiment: CLD_ABCB1_24hr: CellzDirect (CLD) Gene Expression Assay for ABC Transporter (ABCB1) at 24 hours (AID 2283684)
Summary of the method: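 ABCB1 mRNA induction versus 0.2% DMSO vehicle was read by qNPA chemiluminescence at 24 h. Cultured human hepatocytes from two donor preparations received daily fresh dosing, and phase-contrast cytotoxicity calls were annotated alongside the data.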

[18] = read-out: xenobiotic metabolism (CYP2C9), CYP2C9 (gene 1559); experiment: CLD_CYP2C9_48hr: CellzDirect (CLD) Gene Expression Assay for xenobiotic metabolism (CYP1A2) at 48 hours (AID 2283701; active = hit-call score of the fitted dose curve at least 0.9, where 1 is the maximum; inactive = score below 0.9)
Summary of the method: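 mRNA level measured by quantitative nuclease protection (S1 digestion, chemiluminescent detection) in lysates of human primary hepatocytes exposed 48 h with daily re-dosing. Induction fitted positively versus 0.2% DMSO; morphology-based cytotoxicity flagged yes/no.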

Measured: AC50

Sequence of Glyceraldehyde-3-phosphate dehydrogenase (Homo sapiens) (P04406 whole entry, looked up): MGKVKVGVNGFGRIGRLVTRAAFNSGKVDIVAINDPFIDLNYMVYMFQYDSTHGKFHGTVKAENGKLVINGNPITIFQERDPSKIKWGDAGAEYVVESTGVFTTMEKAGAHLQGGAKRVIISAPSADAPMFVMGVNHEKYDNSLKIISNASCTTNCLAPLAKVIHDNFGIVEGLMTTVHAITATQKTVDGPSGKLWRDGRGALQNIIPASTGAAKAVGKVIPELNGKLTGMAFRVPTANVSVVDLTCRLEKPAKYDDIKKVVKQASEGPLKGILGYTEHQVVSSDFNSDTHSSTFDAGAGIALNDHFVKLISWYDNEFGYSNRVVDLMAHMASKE
Sequence of Cytochrome P450 2C19 (Homo sapiens) (P33261 whole entry, looked up): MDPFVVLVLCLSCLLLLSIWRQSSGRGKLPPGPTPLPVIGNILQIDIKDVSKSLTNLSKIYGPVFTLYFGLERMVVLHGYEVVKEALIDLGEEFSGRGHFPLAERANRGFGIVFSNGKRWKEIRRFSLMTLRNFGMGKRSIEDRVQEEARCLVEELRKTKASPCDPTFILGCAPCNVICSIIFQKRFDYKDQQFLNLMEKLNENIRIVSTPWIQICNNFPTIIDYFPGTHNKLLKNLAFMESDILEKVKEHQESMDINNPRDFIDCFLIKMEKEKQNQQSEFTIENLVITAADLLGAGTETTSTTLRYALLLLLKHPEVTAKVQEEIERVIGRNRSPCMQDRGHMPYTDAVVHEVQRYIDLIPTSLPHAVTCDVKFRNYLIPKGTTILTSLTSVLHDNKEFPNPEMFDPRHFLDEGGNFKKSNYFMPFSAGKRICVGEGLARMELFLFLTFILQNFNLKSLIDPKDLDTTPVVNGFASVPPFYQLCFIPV
Sequence of Cytochrome P450 3A4 (Homo sapiens) (P08684 whole entry, looked up): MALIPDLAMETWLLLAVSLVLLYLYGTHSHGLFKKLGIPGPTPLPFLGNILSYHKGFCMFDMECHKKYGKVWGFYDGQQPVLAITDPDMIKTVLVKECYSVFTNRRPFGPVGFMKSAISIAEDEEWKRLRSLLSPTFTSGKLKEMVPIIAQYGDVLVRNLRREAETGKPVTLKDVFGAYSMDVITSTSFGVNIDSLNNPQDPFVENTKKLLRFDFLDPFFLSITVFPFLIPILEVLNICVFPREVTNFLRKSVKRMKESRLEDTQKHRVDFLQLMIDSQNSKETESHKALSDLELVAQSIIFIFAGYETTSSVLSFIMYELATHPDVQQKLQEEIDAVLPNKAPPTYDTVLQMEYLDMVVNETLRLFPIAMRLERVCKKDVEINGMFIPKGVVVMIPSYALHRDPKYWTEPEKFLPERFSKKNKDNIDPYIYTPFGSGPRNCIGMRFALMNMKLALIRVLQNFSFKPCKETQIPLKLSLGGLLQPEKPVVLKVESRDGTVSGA

CCCCCOC(=O)COc1cc(N2C(=O)C3=C(CCCC3)C2=O)c(F)cc1Cl
inactive: [1] | [3] | [4] | [6] | [7] | [8] | [9] | [10] | [11]
active: [2] 3140 nM | [5] 4010 nM

CCOC(=O)C(C)Oc1ccc(Oc2cnc3cc(Cl)ccc3n2)cc1 (stereo not given)
inactive: [12] | [3] | [5] | [13] | [7] | [8] | [9] | [10] | [14]
active: [2] 1700 nM

O=C(c1ccc(O)cc1O)c1ccc(O)cc1O
active: [2] 95200 nM

CCOC(=O)C(C)Oc1ccc(Oc2nc3ccc(Cl)cc3o2)cc1 (stereo not given)
active: [2] 2060 nM
not listed: [3] | [4] | [6] | [10] | [17] | [18]
inactive: all other assays above

O=C(c1ccccc1)C1CCCCC1
inactive: [2]

CCC(O)=C1C(=O)CC(C(=O)O)CC1=O (stereo not given)
active: [11] 0.247 nM
inactive: [2] | [4] | [16] | [6] | [7] | [8] | [9] | [14]

CCC(C)OC(=O)N1CCCCC1CCO (stereo not given)
not listed: [1] | [4] | [5] | [17] | [18]
inactive: all other assays above

N[C@@H](Cc1cc(I)c(Oc2ccc(O)c(I)c2)c(I)c1)C(=O)O
active: [2] 331 nM

CCNc1nc(N)nc(Cl)n1
not listed: [5] | [12] | [13] | [14] | [15] | [17] | [18]
inactive: all other assays above

OB(O)O
inactive: [2] | [5] | [13] | [6] | [8] | [9] | [10] | [11] | [14]

CCSC(=O)N(CC(C)C)CC(C)C
not listed: [1] | [4] | [5] | [10] | [17] | [18]
inactive: all other assays above

CCN(CC)C(=O)c1cccc(C)c1
active: [3] 20000 nM | [11] 3600 nM
inactive: [12] | [2] | [17] | [15] | [8] | [9] | [14]

COc1c(Cl)ccc(Cl)c1C(=O)O
active: [18] 26.7 nM
not listed: [3] | [6] | [10] | [11] | [16] | [17]
inactive: all other assays above

C#CCOC(=O)[C@@H](C)Oc1ccc(Oc2ncc(Cl)cc2F)cc1
active: [2] 593 nM | [3] 0.411 nM
not listed: [1] | [4] | [7] | [17] | [18]
inactive: all other assays above

CCOC(=O)c1ccc(O)cc1
active: [2] 62600 nM
